In the library only some 3.5% were active in any assay of this set; here they are far more common.
FBW7 act = human FBW7 E3 ligase activation, primary screen; Q969H0; AlphaScreen FBW7–phospho-cyclin E peptide binding, activator screen; normalized activity (activation), % at 26.1 µM; 0.13% of 650,000 active; AID 1259310; in the data active = normalized activity above about 1.9%;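 note: purified mutant Fbw7 with reduced substrate affinity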
TEAD-YAP block = TEAD-YAP interaction inhibition; HEK-TIYL cells, TEAD-Gal4/YAP UAS-luciferase luminescence; inhibition, % at 9.12 µM; 1.4% of 640,000 active; in the data active = inhibition above about 32%
GPR151 ag = human GPR151 activation; Q8TDV0; PathHunter beta-arrestin GPR151 cells, luminescence; activation, % at 11.2 µM; 1% of 650,000 active; AID 1508602; in the data active = activation above about 4.9%
Target sequence (Q8TDV0 whole entry, looked up): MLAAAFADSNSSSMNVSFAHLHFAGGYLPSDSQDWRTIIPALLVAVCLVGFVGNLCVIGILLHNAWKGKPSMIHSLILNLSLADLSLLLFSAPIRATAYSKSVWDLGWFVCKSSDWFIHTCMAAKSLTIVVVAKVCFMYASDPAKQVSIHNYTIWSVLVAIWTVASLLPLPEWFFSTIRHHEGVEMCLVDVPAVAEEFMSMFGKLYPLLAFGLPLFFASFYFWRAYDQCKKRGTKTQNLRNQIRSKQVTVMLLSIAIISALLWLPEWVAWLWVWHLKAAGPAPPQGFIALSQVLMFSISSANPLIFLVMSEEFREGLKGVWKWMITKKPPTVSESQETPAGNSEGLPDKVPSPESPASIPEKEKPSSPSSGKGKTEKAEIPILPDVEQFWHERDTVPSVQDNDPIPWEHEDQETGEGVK
MITF primary = blocks human microphthalmia-associated transcription factor; O75030; 0.91% of 650,000 active; AlphaScreen MITF homodimerization, bead proximity signal; AID 1259374; inhibition, % at 2.6 µM; in the data active = inhibition above about 50%
Hits are given with their value; n = inactive.

SMILES | FBW7 act | TEAD-YAP block | GPR151 ag | MITF primary
O=[N+]([O-])c1ccc(N2CCN(C/C=C/S(=O)(=O)c3ccccc3)CC2)cc1 | n | n | n | n
COc1cccc2c1OC(c1cccc(Cl)c1)N1N=C(c3ccc(C)o3)CC21 (stereo not given) | n | 40.6 | n | n
Cc1nnc(SCc2ccccc2)[nH]c1=O | n | n | n | n
COCCNc1c(-c2ccc(OC)c(CO)c2)nc2cnccn12 | n | n | n | n
Cc1cccc(N(C(=O)c2ccc(Cl)cc2)C2CCS(=O)(=O)C2)c1 (stereo not given) | n | n | n | n
COCCNc1ccc2ncc(-c3ccccc3F)n2n1 | n | 49 | n | n
CCOC(=O)CNC(=O)OCc1ccccc1 | n | n | n | n
CCOc1ccc2cc(-c3ccccn3)c(=N)oc2c1 | n | 59 | n | n
COc1ccc2cc(Br)ccc2c1CC(=O)Nc1nc(C)cs1 | n | 37.8 | n | n
O=S(=O)(NCCc1ccc(Cl)cc1)c1ccccc1 | n | n | n | n
C/C=C/C(=O)Oc1ccccc1/C=C1/N=C(c2ccc(Cl)cc2)OC1=O | n | 36 | n | n
COc1ccc(C2(C(=O)Nc3cc(C)ccc3OC)CCOCC2)cc1 | n | n | n | n
CCOC(=O)C1(CCSC)NC(c2cccs2)C2C(=O)N(CC)C(=O)C21 (stereo not given) | n | 32.2 | n | n
c1cn2c(-c3ccoc3)cnc2c(Nc2ccc3[nH]ccc3c2)n1 | n | 81 | n | n
O=C(CCNC(=O)OCc1ccccc1)NC1CCCCC1 | n | n | n | n
CC(=O)Nc1cccc(Oc2nnc(-c3ccc(C)cc3)c3ccccc23)c1 | n | n | n | n
COc1cccc2cc(C(N)=O)/c(=N/NC(=O)COc3ccccc3C)oc12 | n | n | n | n
Cc1cc(C)n(CCN2C(=O)c3cccc(N4CCN(CC5CC=CCC5)CC4)c3C2=O)n1 (stereo not given) | n | n | n | n
CCN(C1=C(N2CCCC2)C(=O)c2ccccc2C1=O)c1ccccc1 | n | n | n | 69.3
COc1ccc(C(=O)Nc2ccc(I)c(C)n2)cc1Cl | n | n | n | n
COc1ccc2nc(C)cc(Nc3ccccc3OC)c2c1 | n | n | n | n
Cc1cc(NCCCN(C)C)n2c(nc3ccccc32)c1C#N | n | 50 | n | n
Cc1nn(C)cc1CN1CCc2c(nc(N3CCOCC3)[nH]c2=O)C1 | n | n | n | n
O=S(=O)(NC1CCCCCCC1)c1ccccc1 | n | n | n | n
Nn1c(SCC(=O)c2ccc(O)cc2O)nnc1-c1cc(Cl)ccc1Cl | n | 42 | n | n
SMILES | FBW7 act | TEAD-YAP block | GPR151 ag | MITF primary
COc1ccc(NC(=O)CCC(=O)OCN2C(=O)c3ccccc3C2=O)cc1 | n | n | n | n
Cc1ccc(-c2cc(-c3ccccc3)no2)c(O)c1 | n | 52 | n | n
C=CCNc1nc(-c2c[nH]c3ccccc23)cs1 | n | n | n | n
CCN1/C(=C/c2ccc3cc(OC)ccc3[n+]2CC)Sc2ccc(OC)cc21 | n | 87 | n | n
O=C(Nc1ccc(Oc2ccccc2)cc1)c1ccc(F)c(S(=O)(=O)NCc2ccccc2Cl)c1 | n | 41 | n | n
Cc1ccccc1NC(=O)CSc1nc2cc3c(cc2cc1C#N)OCO3 | n | n | n | n
O=C(NCc1ccccc1)C(c1ccccc1)N(Cc1cccnc1)C(=O)c1csnn1 (stereo not given) | 6.9 | n | n | n
O=C(CCC(=O)N/N=C/c1ccc(O)cc1O)N/N=C\c1ccc(O)cc1O | n | n | n | n
CC/C(C)=N\NC(=O)c1ccc(N)cc1 | n | n | n | n
COc1cc(OC)cc(C(=O)N2CCN(c3cc(Cl)ccc3C)CC2)c1 | n | 53.9 | n | n
CC(CC(=O)Nc1cc([N+](=O)[O-])ccc1F)c1ccccc1 (stereo not given) | n | 38 | n | n
CCOc1ccccc1N1C(=O)NC2CC1(C)Oc1ccc(Br)cc12 (stereo not given) | 3.3 | n | n | n
O=C(Nc1cccc(-c2nc3ccccc3[nH]2)c1)c1cccc2nccnc12 | n | 33.8 | n | n
CC(NC(=O)c1ccco1)c1nc2ccccc2n1CC(=O)N(C(C)C)C(C)C (stereo not given) | n | n | n | n
CCCCn1c(=O)[nH]c(=O)c2c1nc(-c1ccc(C)c([N+](=O)[O-])c1)n2CC | n | n | n | n
CCOC(=O)/C(C(C)=O)=C(\C=C\N(C)C)N(C)C | n | n | n | n
CCCC(C)C(=O)N1CCN(c2ccc(F)cc2)CC1 (stereo not given) | n | n | n | n
O=C(Nc1nc2c(Cl)cccc2s1)c1cc(=O)c2ccccc2o1 | n | n | n | n
COc1cccc(/C=N/Nc2ccc3ccccc3n2)c1OC | n | 98.3 | n | n
O=C(COc1ccc(Oc2ccccc2)cc1)NCc1cn2ccccc2n1 | n | 55.2 | n | n
